Compound activity from PubChem.
ATXN2 expr inh: inhibitors of ATXN2 expression; Potency, µM (highest dose often 57 µM), for inactives: at the top dose activity change, negative = inhibition, hits mostly inhibitors; HEK-293 ATXN2-luciferase reporter, luminescence, 24 h; AID 1745845; 0.72% of 360,000 active; further: on the % scale 0 is the no-effect control and ±100 the full control effect; nearly all actives have a fitted effect of over 55% in size
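qHTS (up to 57 uM final) was run with 24 h compound exposure of reporter cells at 37 °C. Each well was multiplexed: SteadyGlo luminescence measured ATXN2-luciferase expression after a fluorogenic Gly-Phe-AFC viability readout (25 uM final).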
HT1080 IDH1KD tx: kills HT-1080 cells with IDH1 knockdown; HT-1080 IDH1 knockdown viability, ATP luminescence, 48 h; Potency, µM (doses to about 46.1 µM), without a hit: at the top dose activity, negative = toxicity, hits mostly cytotoxic; 2% of 360,000 active;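 further: 0% = DMSO wells and -100% = cell-free medium wells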
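Using the IDH1-knockdown HT-1080 line run in the same batch and compound series as the NT line, viability after 48 h at 37 °C was determined by CellTiter-Glo luminescence and expressed as % activity.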
HepG2 viability: kills HepG2 cells in TGF-b inhibitor counter-screen; Potency, µM (highest dose often 46.1 µM), for inactives: at the highest dose activity change, negative = cytotoxicity, hits mostly cytotoxic; 0.76% of 410,000 active; HepG2 CAGA-GFP viability, ATP luminescence, 18 h; AID 588856
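CellTiter-Glo luminescence gave cytotoxicity after 18 hours at 37 degrees C. The cells were HepG2 CAGA-GFP in 1% FBS DMEM, stimulated with 500 pg/mL TGF-beta after compound addition. %Activity was normalised to no-cell wells (complete cell-killing) and DMSO (no toxicity), and curves were fitted and classified.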
S2 tox: reduces viability in counter-screen for ATXN expression inhibitors. 0.49% of 400,000 active. Potency, µM (series often up to 56.7 µM), hits mostly cytotoxic. S2 cells (HEK-293 line with an ATXN2-luciferase reporter) viability, CellTiter-Fluor protease fluorescence, 24 h; further: nearly all actives have a fitted effect of over 40% in size
TGFb SMAD3 inh: inhibitors of TGF-b signaling; HepG2 CAGA-GFP TGF-b/SMAD3 reporter, GFP fluorescence, 18 h; TGF-beta stimulated, 500 pg/mL final; Potency, µM (series often up to 46.1 µM), inactives show at the top dose activity, negative = inhibition, usual class: inhibitors; 1.2% of 410,000 active; AID 588855; further: on the % scale 0 is the no-effect control and ±100 the full control effect; nearly all actives have a fitted effect of over 65% in size
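Read-out: total well GFP (ex488/em500-530) summed from mean per-cell fluorescence. Cells: HEPG2 CAGA-GFP, 1% FBS DMEM, 18 h at 37 degrees C with 500 pg/mL final TGF-beta. Unstimulated wells served as the full-inhibition control; stimulated DMSO wells = 0%.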
HT1080NT lethal: kills 2HG-producing HT-1080-NT fibrosarcoma cells; HT-1080-NT fibrosarcoma viability, CellTiter-Glo ATP luminescence, 48 h; Potency, µM (series often up to 46.1 µM), inactives show at the highest dose activity, negative = less viability, most hits filed as cytotoxic; 1.6% of 360,000 active;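 further: NT is the 2HG producing partner of a matched IDH1 knockdown line; 0% = DMSO-treated cells and -100% = media-only wells without cells; nearly all actives have a fitted effect of over 55% in size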
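Viability of the 2HG-overproducing fibrosarcoma line after 48 hours of compound exposure at 37 degrees C was determined by luminescence with CellTiter-Glo, and concentration-effect curves were then fitted and categorized.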
The depositor's hits bear a star; i = inactive; ? = inconclusive; . = no result shown. In the library only some 3.8% were active in any assay of this set; here they are far more common. The call rests on the fitted dose curve; in most records, active means well fitted curve in the direction sought with a large enough effect; inconclusive means small, poorly fitted or top-dose-only effect, or another doubt; inactive means no such curve, though single readings can be large; an effect the other way counts as inactive or inconclusive. Potency means the concentration at half of the fitted maximal effect.

SMILES | ATXN2 expr inh | HT1080 IDH1KD tx | HepG2 viability | S2 tox | TGFb SMAD3 inh | HT1080NT lethal
COc1ccc(Cl)cc1NC(=O)CCS(=O)(=O)c1nc(-c2cccs2)cc(C(F)(F)F)n1 | . | . | -101.4% | . | ? | .
CCOC(=O)N/N=C/c1cn(CCCOc2ccccc2)c2ccccc12 | -12.1% | -27.6% | 14.5% | i | 15.3% | -22.1%
COc1ccc(C)cc1-n1nnnc1SCc1cn2ccsc2n1 | -6.9% | -16.1% | 0.5% | i | ? | -14.9%
O=C(c1nc2ncccn2n1)N1CCOc2ccc(C(O)C(c3ccccc3)c3ccccc3)cc2C1 (stereo not drawn) | . | . | . | i | . | .
CC1(C)S[C@H]2[C@H](NC(=O)[C@@H](N)c3ccc(O)cc3)C(=O)N2[C@@H]1C(=O)O | 4.2% | . | . | . | . | .
CCC1Sc2ccc(S(=O)(=O)CCC(=O)Nc3ccc(OC(F)(F)F)cc3)cc2NC1=O (stereo not drawn) | . | 0.1% | 10µM* | ? | ? | -10.7%
CCCOc1ccc2cc(-c3ccccn3)c(=O)oc2c1 | 3.55µM* | ? | -60.8% | i | -18.3% | ?
COc1cccc(C2=C(C(C)=O)Sc3nnc(C4CCCCC4)n3N2C(C)=O)c1 | . | . | -53.3% | . | ? | .
